Where “and” joins values, the source holds several entries; their conditions need not be identical. Identical values can stand only once. Values without a mark were called inactive. Records with an inconclusive call do not appear. A call without a number means that no potency is given here. Calls of active or inactive are those of the source. Unless noted, calls come from the whole dose curve; as a rule, active = well fitted curve in the direction sought with a large enough effect; inconclusive = small, poorly fitted or top-dose-only effect, or another doubt; inactive = no such curve, though single readings can be large; an effect the other way counts as inactive or inconclusive.
Tests used:
[1] = Cell Viability - HepG2 (AID 433; calls by dose curve;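 note: potency is the fitted concentration of half-maximal effect; cells exposed to compound for 40 hours; potency for ATP loss meaning cytotoxicity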); conditions: qHTS
Summary of the method: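 HepG2 hepatocellular carcinoma cells (1500/well) were treated with compounds for 40 h at 37 °C in complete medium; intracellular ATP was read by CellTiter-Glo luminescence. Data were normalized to DMSO and 100 uM tamoxifen, and AC50 came from Hill fits.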

[2] = Cell Viability - NIH 3T3 (AID 541); conditions: NIH 3T3 cell viability, qHTS; activity change, negative = cytotoxicity: at 92.2 µM (top of the series);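 note: cells exposed to compound for 40 hours; nearly all actives have a fitted effect of over 25% in size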; note: potency is the fitted concentration of half-maximal effect
Summary of the method: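 Cells seeded at 1000/well, rested 5 hr at 37 °C, then dosed and incubated 40 hr at 37 °C. CellTiter-Glo added, 20 min room temperature, luminescence read. AC50 by Hill fit.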

[3] = Cell Viability - H-4-II-E (AID 543); conditions: H-4-II-E rat hepatoma viability; series mostly up to 92.2 µM;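 note: cells exposed to compound for 40 hours; nearly all actives have a fitted effect of over 35% in size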
Summary of the method: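 Cells seeded at 1500 per well and rested 5 hr; compounds added; 40 hr incubation at 37 °C; CellTiter-Glo added, 20 min at room temperature; luminescence read. Hill-equation fits gave AC50.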

[4] = Cell Viability - SH-SY5Y (AID 544); conditions: SH-SY5Y neuroblastoma cell viability; viability change, negative = cytotoxic: at 92.2 µM (top of the series);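 note: cells exposed to compound for 40 hours; nearly all actives have a fitted effect of over 55% in size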; note: potency is the fitted concentration of half-maximal effect
Summary of the method: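 Cells were plated at 1500 per well and allowed 5 hr at 37 °C. Compounds were added across a concentration range and incubated 40 hr at 37 °C. CellTiter-Glo was added for 20 min at room temperature before luminescence reading.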

[5] = Cell Viability - LYMP2-001 (AID 921); conditions: LYMP2-001 lymphoblastoid cell viability; series mostly up to 92.2 µM; note: nearly all actives have a fitted effect of over 70% in size
Summary of the method: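 Human lymphoblastoid cells (Coriell), 2500 per well, were preincubated 5 hr at 37 C, then exposed to compounds in complete medium for 24 hr at 37 C. Cellular ATP was read by CellTiter-Glo luminescence; AC50 from Hill fits of concentration-response data.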

[6] = Cell Viability - LYMP1-003 - Assay at 40 hr (AID 964); conditions: LYMP1-003 lymphoblastoid viability; series mostly up to 92.2 µM; note: nearly all actives have a fitted effect of over 60% in size
Summary of the method: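 Luminescent ATP signal (CellTiter-Glo) served as the viability read-out after 40 hr compound treatment of human lymphoblastoid LYMP1-003 cells at 37 C. Decreases in ATP were fitted with the Hill equation to give AC50.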

[7] = Cell Viability - LYMP2-015 (AID 971); conditions: LYMP2-015 lymphoblastoid cell viability; series mostly up to 92.2 µM; note: nearly all actives have a fitted effect of over 55% in size
Summary of the method: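 Cells are seeded at 2500 per well and incubated 5 hr at 37 C. Compounds are added across a concentration series for 24 hr at 37 C. CellTiter-Glo is added, and luminescence is read after 30 min at room temperature.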

[8] = Cell Viability - LYMP2-017 (AID 972); conditions: LYMP2-017 lymphoblastoid cell viability; series mostly up to 92.2 µM; note: nearly all actives have a fitted effect of over 55% in size
Summary of the method: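 Cytotoxicity is scored as a concentration-dependent drop in cellular ATP in a human lymphoblastoid line after 24 hr treatment at 37 C. Values are AC50s from Hill-equation modelling.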

[9] = Cell Viability - LYMP2-021 (AID 974); conditions: LYMP2-021 lymphoblastoid cells viability; series mostly up to 92.2 µM;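 note: compound exposure lasts 24 hours at 37 °C; nearly all actives have a fitted effect of over 55% in size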; note: potency is the fitted concentration of half-maximal effect
Summary of the method: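 Loss of cellular ATP, measured with a luciferase-based CellTiter-Glo readout, serves as the toxicity signal in human lymphoblastoid cells treated for 24 hours at 37 C. Potency is reported as AC50 from a standard Hill model.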

[10] = Cell Viability - LYMP2-006 (AID 978); conditions: LYMP2-006 lymphoblastoid cell viability, qHTS; series mostly up to 92.2 µM; note: nearly all actives have a fitted effect of over 60% in size
Summary of the method: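 Human lymphoblastoid cells, 2500 per well, were preincubated 5 hr at 37 C, then exposed to compounds for 24 hr at 37 C in complete medium. Viability was read as intracellular ATP by CellTiter-Glo luminescence; AC50 from Hill-equation fits of qHTS concentration-response data.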

[11] = Cell Viability - LYMP2-010 (AID 981); conditions: LYMP2-010 lymphoblastoid cell viability, qHTS; series mostly up to 92.2 µM; note: nearly all actives have a fitted effect of over 55% in size
Summary of the method: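 Steps: seed 2500 LYMP2-010 cells per well; incubate 5 hr at 37 C; add compound; incubate 24 hr at 37 C; add CellTiter-Glo, wait 30 min at room temperature; read luminescence. Concentration-response fitted to Hill equation for AC50.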

[12] = Cell Viability - LYMP2-012 (AID 982); conditions: LYMP2-012 lymphoblastoid cell viability qHTS; series mostly up to 92.2 µM
[13] = Cell Viability - LYMP2-016 (AID 984); conditions: LYMP2-016 lymphoblastoid cell viability, qHTS; series mostly up to 92.2 µM; note: nearly all actives have a fitted effect of over 55% in size
Summary of the method: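 Human lymphoblastoid cells (LYMP2-016), 2500/well in complete medium, preincubated 5 hr at 37 C, then compound-treated 24 hr at 37 C. Intracellular ATP read by CellTiter-Glo luminescence after 30 min at room temperature; AC50 from Hill-equation concentration-response fits.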

[14] = Cell Viability - LYMP2-020 (AID 986); conditions: series mostly up to 92.2 µM; note: nearly all actives have a fitted effect of over 55% in size
Summary of the method: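 Seed 2500 cells per well and incubate 5 hr at 37 C. Add compounds at a concentration series and incubate 24 hr at 37 C. Add CellTiter-Glo, wait 30 min at RT, read luminescence, and fit a Hill curve for AC50.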

[15] = Cell Viability - LYMP1-002 - Assay at 40 hr (AID 994); conditions: LYMP1-002 lymphoblastoid cell viability; series mostly up to 92.2 µM; note: nearly all actives have a fitted effect of over 60% in size
Summary of the method: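 Cells are plated at 2500 per well and rested 5 hr at 37 C. Compounds are added and incubated 40 hr at 37 C. CellTiter-Glo reagent is added for 30 min at room temperature before luminescence is read.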

[16] = target: Retinoic acid receptor RXR-alpha (Homo sapiens) (UniProt P19793); assay: qHTS assay for small molecule agonists of retinoid X receptor alpha signaling (AID 588544; calls by dose curve); conditions: HEK293T RXRa-UAS-bla, beta-lactamase reporter, 18 h; series mostly up to 76.7 µM
Retinoic acid receptor RXR-alpha (Homo sapiens), sequence (P19793 whole entry, looked up): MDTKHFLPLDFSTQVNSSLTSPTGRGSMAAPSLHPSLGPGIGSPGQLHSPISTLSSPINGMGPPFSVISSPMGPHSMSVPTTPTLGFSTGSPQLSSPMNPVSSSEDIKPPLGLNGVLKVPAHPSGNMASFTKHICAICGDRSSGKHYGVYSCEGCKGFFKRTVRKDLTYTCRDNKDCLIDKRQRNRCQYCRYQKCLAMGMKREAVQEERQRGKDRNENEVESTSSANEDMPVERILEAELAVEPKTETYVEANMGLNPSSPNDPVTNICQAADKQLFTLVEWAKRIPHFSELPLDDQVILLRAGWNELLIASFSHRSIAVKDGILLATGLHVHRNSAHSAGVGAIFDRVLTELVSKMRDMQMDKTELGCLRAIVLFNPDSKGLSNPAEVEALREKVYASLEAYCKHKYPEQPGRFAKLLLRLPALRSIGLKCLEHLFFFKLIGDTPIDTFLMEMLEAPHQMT

[17] = target: Retinoic acid receptor RXR-alpha (Homo sapiens) (UniProt P19793); assay: qHTS assay for small molecule antagonists of retinoid X receptor alpha signaling (AID 588546; active = well fitted inhibition curve with a large enough effect in the signal ratio, with a control signal flat, not every such curve was filed as active; the % refers to the signal ratio;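 note: cells stimulated with 9-cis-retinoic acid as agonist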); conditions: HEK293T RXRa-UAS-bla, beta-lactamase ratio, antagonist mode
Summary of the method: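 Beta-lactamase reporter inhibition, read as CCF4 fluorescence ratio (ex 405, em 460/530 nm) after 2 h at RT. HEK293T UAS-bla cells, 2500/well, were stimulated with 9-cis-RA at 500 or 100 nM final alongside test compound for 18 h at 37 C.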

[18] = qHTS assay for small molecule agonists of the antioxidant response element (ARE) signaling pathway measured by Nrf2-dependant transcriptional activity (AID 720636; active = well fitted curve in the direction sought with a large enough effect in the repeat runs; an effect the other way counts as inactive or inconclusive;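 note: HepG2 cells with an ARE-driven luciferase reporter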); conditions: ARE-luc HepG2, Nrf2 luciferase reporter, 16 h; series mostly up to 92.4 µM
Summary of the method: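 Reporter gene assay, HepG2 ARE-luc: 16 hr compound, 37 C, 5% CO2; read-out luciferase luminescence.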

[19] = Cell Viability - LYMP2-003 (AID 965); conditions: LYMP2-003 lymphoblastoid cell viability; series mostly up to 92.2 µM;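 note: cells exposed to compounds for 24 h before reading; nearly all actives have a fitted effect of over 50% in size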
Summary of the method: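 Human lymphoblastoid cells (2500/well) were pre-incubated 5 hr at 37 C, then exposed to compounds over a concentration range for 24 hr at 37 C. Intracellular ATP was read by CellTiter-Glo luminescence; AC50 came from Hill-equation fits.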

[20] = qHTS assay for small molecule activators of the human pregnane X receptor (PXR) signaling pathway (AID 720659; call rule not given here); conditions: DPX-2 HepG2 CYP3A4-luciferase, 24 h; series mostly up to 92.3 µM

Structure (SMILES)	Potency [1] [µM]	Potency [2]	Potency [3]	Potency [4]	Potency [5]	Potency [6]	Potency [7]	Potency [8]	Potency [9]	Potency [10]	Potency [11]	Potency [12]	Potency [13]	Potency [14]	Potency [15]	outcome [16]	max response [17]	Potency [18]	Potency [19]	outcome [20]
Cc1coc2c1CCC(C)C2 (stereo unspecified)	> 92	inactive	inactive	inactive	inactive	inactive	inactive	inactive	inactive	inactive	inactive	inactive	inactive	inactive	inactive	inactive	-0.116%	inactive		
Cc1cccc(C)c1N	> 92	inactive	inactive	inactive	inactive	inactive	inactive	inactive		inactive	inactive			inactive		inactive	17.5%	inactive	inactive	inactive
C=C(Cl)CCl	> 92	inactive	inactive	inactive		inactive		inactive	inactive			inactive	inactive	inactive	inactive	inactive	-0.897%	inactive	inactive	inactive
CC(C)OC(=O)Cc1ccccc1	> 92	inactive	inactive	inactive	inactive	inactive	inactive	inactive	inactive	inactive		inactive	inactive	inactive	inactive		8.61%			inactive
CC(Cl)(Cl)Cl	> 92	inactive	inactive	inactive	inactive			inactive	inactive	inactive	inactive			inactive		inactive	5.12% and 15.9%		inactive	inactive
CC(C)Br	> 92	inactive		inactive	inactive	inactive	inactive	inactive	inactive		inactive			inactive			-3.19%	inactive	inactive	inactive
Cc1ccc2c(C)cccc2c1	> 92	inactive	inactive	inactive	inactive			inactive	inactive	inactive	inactive	inactive		inactive	inactive	inactive	4.66%	inactive		inactive
COc1c(C(C)(C)C)cc([N+](=O)[O-])c(C)c1[N+](=O)[O-]	> 92	inactive		inactive	inactive	inactive	inactive		inactive	inactive	inactive	inactive	inactive	inactive	inactive	inactive	-14.3%	inactive	inactive	inactive
Nc1ccc(-c2ccccc2)cc1	> 92			inactive		inactive	inactive	inactive	inactive	inactive	inactive	inactive	inactive	inactive	inactive	inactive	-7.2%		inactive	inactive
CCCN(CCC)c1c([N+](=O)[O-])cc(C(F)(F)F)cc1[N+](=O)[O-]	> 92	inactive	inactive	inactive		inactive	inactive	inactive	inactive	inactive	inactive	inactive	inactive		inactive	inactive	0.285% and -10.3%	inactive	inactive	
Clc1ccc(C(Cl)(Cl)Cl)c(Cl)c1	> 92		inactive	inactive	inactive		inactive	inactive	inactive	inactive		inactive	inactive	inactive	inactive	inactive	8.02%		inactive	inactive
O=[N+]([O-])c1cccc(O)c1	> 92	inactive	inactive	inactive	inactive		inactive	inactive	inactive	inactive	inactive	inactive	inactive	inactive		inactive	-5.97%		inactive	inactive
[O-][Cl+2]([O-])O	> 92		inactive	inactive	inactive	inactive	inactive	inactive	inactive	inactive		inactive	inactive	inactive	inactive	inactive	-4.77%	inactive	inactive	inactive
FC(Cl)(Cl)Cl	> 92		inactive	inactive	inactive	inactive	inactive	inactive	inactive		inactive	inactive	inactive		inactive	inactive	-1.5%	inactive		inactive
Clc1ccc(C(Cl)(Cl)Cl)cc1Cl	> 92	inactive	inactive	inactive	inactive	inactive	inactive	inactive	inactive	inactive		inactive	inactive	inactive	inactive	inactive	-3.13%	inactive		inactive
Cc1ccc(N)c(N)c1	> 92	5.01 µM (active)	inactive	12.6 µM (active)					31.6 µM (active)				inactive			inactive	-10.9%			
BrCC(Br)C1CCC(Br)C(Br)C1 (stereo unspecified)	> 92				inactive		inactive	inactive	inactive		inactive		inactive	inactive	inactive		18%	inactive	inactive	

Reference: PubChem BioAssay (NCATS)
